Screens: PubChem BioAssay, several laboratories
IDE cell inh – inhibits human insulin-degrading enzyme in HEK cells | FAbetaB cleavage, fluorescence polarization | inhibition, % at 5.59 µM | 320,000 tested, 0.41% active | P14735;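 active = percent inhibition above the average of all tested compounds plus 3 SD, set per screening campaign, cut at about 16% in these data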;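 note: IDE supplied by intact live HEK cells; FP after avidin binding of uncleaved biotin substrate so inhibition keeps polarization high; 0% = DMSO wells and 100% = 60 µM reference IDE inhibitor Ii1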
MEX-5 binding – C. elegans MEX-5 TCR-2 RNA binding activity; Q9XUB2; MEX-5/FITC-TCR2 RNA binding, fluorescence polarization; hits give low values; activity score (negative = inhibition of binding), % at 10 µM; 300,000 tested, 0.38% active; AID 1832;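 active = inhibition past about -25% in most replicates, and total fluorescence under double the plate's negative control median, limit read from the data; inconclusive = replicates evenly split on the limit, or fluorescence at least double controls; inactive = too little inhibition in most replicates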;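 note: 0% = DMSO and -100% = 5 µM competing unlabeled TCR2 RNA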
MCL1-BIM inh – MCL1-BIM-BH3 interaction inhibition (human) | Q07820 | 320,000 tested, 0.68% active | inhibition, % at 10.9 µM | GST-MCL1 / FITC-Bim-BH3 fluorescence polarization;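 active = inhibition above the mean inhibition of all tested compounds plus 3 SD, set per campaign, cut at about 40% in these data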;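 note: 0% = DMSO wells and 100% = unlabeled Bim-BH3 peptide control; higher means more loss of mP so more displacement of Bim peptide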
IDE act – boosts human insulin-degrading enzyme activity in HEK cells; FAbeta-B cleavage, fluorescence polarization; 0% vehicle, 100% cell-free pure enzyme wells; 340,000 tested, 0.073% active; AID 493087; P14735; activation, % at 5.96 µM;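 active = activation above the mean of all tested compounds plus 3 SD, set per screening campaign, cut at about 17% in these data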
GLD-1 RNA inh – GLD-1-TGE RNA interaction inhibition (C. elegans). Q17339. purified GLD-1 + fluorescein TGE RNA, fluorescence polarization. inhibition, % at 5.96 µM. 320,000 tested, 0.44% active. AID 2280;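 active = percent inhibition above a per-plate cutoff, the plate mean of test compounds plus 3 SD, cut at about 30% in these data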;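 note: 0% = DMSO wells with GLD-1 and probe and 100% = wells lacking GLD-1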
Target sequence (Q17339 whole entry, looked up): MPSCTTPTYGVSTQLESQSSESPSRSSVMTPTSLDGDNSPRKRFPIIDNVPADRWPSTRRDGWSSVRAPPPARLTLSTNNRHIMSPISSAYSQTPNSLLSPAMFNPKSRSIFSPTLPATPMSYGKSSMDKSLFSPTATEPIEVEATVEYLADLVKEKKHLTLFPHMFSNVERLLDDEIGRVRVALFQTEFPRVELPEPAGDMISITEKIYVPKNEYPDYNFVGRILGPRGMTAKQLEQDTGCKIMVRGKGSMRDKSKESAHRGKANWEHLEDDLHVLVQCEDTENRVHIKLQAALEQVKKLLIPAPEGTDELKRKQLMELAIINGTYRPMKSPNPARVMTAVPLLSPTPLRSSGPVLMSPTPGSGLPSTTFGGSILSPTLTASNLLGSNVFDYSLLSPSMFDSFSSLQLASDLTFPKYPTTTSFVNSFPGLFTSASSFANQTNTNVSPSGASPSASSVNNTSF
BCLXL inh – inhibitors of human Bcl-xL | 320,000 tested, 0.7% active | AID 2129 | Q07817 | inhibition, % at 10.9 µM | GST-Bcl-xL / FITC-Bim BH3 peptide fluorescence polarization;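 active = inhibition above the mean of all tested compounds plus 3 SD, cutoff set per campaign, cut at about 30% in these data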;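 note: 0% = DMSO wells and 100% = unlabeled Bim-BH3 peptide competitor; inhibitors lower millipolarization by displacing the labeled peptide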
* hit, by the source's call. Most compounds without a hit are left out; they make up all but 1.5% or so of the library.

What do the screens show for `CCOC(=O)C1=C(O)/C(=C\c2cc(C)n(-c3ccc(F)cc3)c2C)N=C1C`?
IDE cell inh: 4; MEX-5 binding: 0; MCL1-BIM inh: 25; IDE act: 1; GLD-1 RNA inh: 20; BCLXL inh: 29

How did Cc1ccc(OC(=O)C2c3ccccc3Oc3ccccc32)cc1C do in these assays?
IDE cell inh: 0; MEX-5 binding: -3; MCL1-BIM inh: 5; IDE act: 3; GLD-1 RNA inh: -2; BCLXL inh: 5

Results for CC[C@@H](C)[C@H](N)C(=O)NC[C@H]1O[C@@H](n2cnc3c(N)ncnc32)[C@H](O)[C@@H]1O ?
IDE act: 6

How did CC1(C)CCCN(C(=O)c2coc(=O)c(Br)c2)C1 do in these assays?
MEX-5 binding: -28*; IDE act: 5

Results for O=C(NN1C(=O)c2ccccc2NC1c1ccccn1)c1ccc([N+](=O)[O-])cc1 (stereo not given) ?
IDE cell inh: 5; MEX-5 binding: -44*; MCL1-BIM inh: -5; IDE act: 4; GLD-1 RNA inh: -2; BCLXL inh: -3

What do the screens show for `CN(C1CCCCC1)S(=O)(=O)c1cccc(C(=O)OCC(=O)NC2CCCc3ccccc32)c1` (stereo not given)?
IDE cell inh: -7; MEX-5 binding: 1; MCL1-BIM inh: -3; IDE act: 6; GLD-1 RNA inh: 5; BCLXL inh: -1

What do the screens show for `CCc1cc(=O)[nH]c(SCC(=O)N2CCC(Cc3ccccc3)CC2)n1`?
IDE cell inh: 0; MEX-5 binding: 1; MCL1-BIM inh: 1; IDE act: -3; GLD-1 RNA inh: 0; BCLXL inh: 1

What do the screens show for `O=c1cc(C(O)C[N+](=O)[O-])occ1OCc1ccccc1` (stereo not given)?
IDE cell inh: -4; MEX-5 binding: 2; MCL1-BIM inh: 1; GLD-1 RNA inh: -12; BCLXL inh: 2

What do the screens show for `CC(C)c1ccc(NC2CCCN(C(=O)CN3C(=O)CSC3=O)C2)cc1` (stereo not given)?
IDE cell inh: 1; MEX-5 binding: 0; MCL1-BIM inh: 3; IDE act: 3; GLD-1 RNA inh: -6; BCLXL inh: 1

How did Cc1ccc(S(=O)(=O)Nc2cccc3c2O[C@H](CN(C)C(=O)Nc2cccc4ccccc24)[C@H](C)CN([C@H](C)CO)C3=O)cc1 do in these assays?
IDE cell inh: -2; IDE act: 1; GLD-1 RNA inh: 11

How did CC(C)(C)N1C(=O)Cc2c1nc(N)c1c(N)nc(N3CCCCC3CO)c(C#N)c21 (stereo not given) do in these assays?
IDE cell inh: 6; MEX-5 binding: -3; MCL1-BIM inh: 56*; IDE act: 1; GLD-1 RNA inh: 12; BCLXL inh: 30

What do the screens show for `CC(=NC1CCCC1)c1c(C)[nH]n(-c2nc3ccccc3s2)c1=O`?
IDE cell inh: 6; MEX-5 binding: -43*; MCL1-BIM inh: -25; IDE act: -1; GLD-1 RNA inh: -44; BCLXL inh: -25

How did CC1c2ccccc2N(S(=O)(=O)c2ccccc2)C1C (stereo not given) do in these assays?
IDE act: 4

How did Nc1ccc(CSc2ccccc2)cc1 do in these assays?
IDE act: 0

Results for CCc1ccc(CN(Cc2cccnc2)C(=O)/C=C/c2ccc(OC)cc2)cc1 ?
IDE cell inh: 2; MEX-5 binding: 6; MCL1-BIM inh: -31; IDE act: 2; GLD-1 RNA inh: -22; BCLXL inh: -12

Results for CCC(NC(C)C)C(O)c1ccc(O)c(O)c1 (stereo not given) ?
IDE cell inh: 5; MEX-5 binding: -29*; MCL1-BIM inh: -6; IDE act: 5; GLD-1 RNA inh: 2; BCLXL inh: 6

How did O=[N+]([O-])/C=C/c1cn(Cc2ccccc2)c2ccccc12 do in these assays?
IDE cell inh: 4; MEX-5 binding: -12; MCL1-BIM inh: -2; IDE act: -1; GLD-1 RNA inh: -4; BCLXL inh: -2

Results for O=C(CCc1nnc(CCCc2ccccc2)o1)NC(C1CC1)C1CC1 ?
IDE cell inh: 3; MEX-5 binding: -1; MCL1-BIM inh: -4; IDE act: 2; GLD-1 RNA inh: 4; BCLXL inh: 1

What do the screens show for `Cc1cccc(CSc2nc(N)c(C#N)c(-c3cccs3)c2C#N)c1`?
IDE cell inh: 1; MEX-5 binding: -1; MCL1-BIM inh: 2; IDE act: -6; GLD-1 RNA inh: 4; BCLXL inh: 6

What do the screens show for `O=C(NCC1CC1)c1onc(CSc2ccc(F)c(F)c2)c1C(=O)NCC1CC1`?
IDE cell inh: -2; MEX-5 binding: 0; MCL1-BIM inh: 0; IDE act: 65*; GLD-1 RNA inh: 1; BCLXL inh: 7

How did CCCC(=O)C1=C(O)C(C(=O)OC)C(C)(C)CC1=Nc1ccc(N)cc1 (stereo not given) do in these assays?
IDE cell inh: 2; MEX-5 binding: -2; MCL1-BIM inh: 0; IDE act: 4; GLD-1 RNA inh: 3; BCLXL inh: 4

What do the screens show for `COc1cc(/C=C2\C(=O)NN(c3ccccc3)C2=O)cc([N+](=O)[O-])c1O`?
IDE cell inh: 5; MEX-5 binding: -30*; MCL1-BIM inh: 25; IDE act: 4; GLD-1 RNA inh: 2; BCLXL inh: 17

Results for COCCNC(=S)N(C)C1(c2ccccc2Cl)CCCCC1=O (stereo not given) ?
IDE cell inh: 0; MEX-5 binding: -3; MCL1-BIM inh: 10; IDE act: 17*; GLD-1 RNA inh: -1; BCLXL inh: 5

Results for COC(=O)c1ccccc1NC(=O)CSc1nncn1-c1ccccn1 ?
IDE cell inh: 5; MEX-5 binding: 2; MCL1-BIM inh: 7; IDE act: -1; GLD-1 RNA inh: 3; BCLXL inh: 6

What do the screens show for `Cc1ccc(SCc2cc(=O)n(C)[nH]2)cc1`?
IDE cell inh: -1; MEX-5 binding: 2; MCL1-BIM inh: 6; IDE act: 5; GLD-1 RNA inh: 0; BCLXL inh: 2

How did Cc1ccn2c(=O)nc(SCC(=O)Nc3cc(C)on3)nc2c1 do in these assays?
IDE cell inh: 0; MEX-5 binding: -26*; MCL1-BIM inh: 12; IDE act: 5; GLD-1 RNA inh: 5; BCLXL inh: 9

What do the screens show for `Cc1cc(O)c(C=Nc2ccc(N3CCOCC3)cc2)c(C)c1Cl`?
IDE cell inh: -3; MEX-5 binding: -7; MCL1-BIM inh: 3; IDE act: -1; GLD-1 RNA inh: 7; BCLXL inh: 4

How did Cn1c(O)c(C=Nc2ccc(N3CCOCC3)cc2)c(=O)n(C)c1=S do in these assays?
MEX-5 binding: -27*; IDE act: 2

What do the screens show for `S=c1[nH]cnc2sc(-c3ccccc3)cc12`?
IDE cell inh: 19*; MEX-5 binding: -1; MCL1-BIM inh: -5; IDE act: -17; GLD-1 RNA inh: -4; BCLXL inh: 5
